This passage reports Potency results from PubChem BioAssay (NCATS).

The target in test [1] is Aldehyde dehydrogenase, mitochondrial (Homo sapiens) (UniProt P05091). Nature of the test: qHTS for Inhibitors of the Aldehyde Dehydrogenase Family (ALDH2) Primary screen (AID 2061308). Further: nearly all actives have a fitted effect of over 55% in size. The settings on record: ALDH2 enzyme inhibition qHTS, 1536-well; series mostly up to 56 µM. In general terms: In qHTS, concentration-response curves come from the screen itself.
The target of test [2] is Retinaldehyde dehydrogenase 3 (Homo sapiens) (UniProt P47895). Nature of the test: qHTS for Inhibitors of the Aldehyde Dehydrogenase Family (ALDH1A3) Primary screen (AID 2061315). To be noted: ALDH inhibition qHTS; series mostly up to 56 µM.

The structures appear in SMILES notation. Inconclusive results are not listed. A call without a number means that no potency is given here. Activity calls are given as the source filed them. The call rests on the fitted dose curve; in most records, active means well fitted curve in the direction sought with a large enough effect; inconclusive means small, poorly fitted or top-dose-only effect, or another doubt; inactive means no such curve, though single readings can be large; an effect the other way counts as inactive or inconclusive.

On to `CC(C)[C@H]1OC(=O)[C@H](Cc2ccccc2)N(C)C(=O)[C@@H](C(C)C)OC(=O)[C@H](Cc2ccccc2)N(C)C(=O)[C@@H](C(C)C)OC(=O)[C@H](Cc2ccccc2)N(C)C1=O`, for which the Potency result in test [1] and in test [2] was “inactive” throughout.
As for `COC1CC(OC2CCC3(C=O)C(CCC4C3CCC3(C)C(C5=CC(=O)OC5)CCC43O)C2)OC(C)C1OC1OC(CO)C(O)C(O)C1O` (configuration not stated), the Potency result in test [1] and in test [2] was “inactive” in each case.
As to `Cc1ccccc1C(=O)N1CCc2cc(N3CCC(NC(=O)Cc4ccccc4)C3)ccc21` (configuration not stated), the Potency entry in test [1] and in test [2] was “inactive” in each case.
Consider `CCOc1ccc(CCNC(=O)c2cc3ccccc3n2Cc2ccccn2)cc1OCC`, for which the Potency entry in test [1] and in test [2] was “inactive” each time.
`CN1Cc2c(ccc3c2OCO3)[C@@H]2[C@H]1c1cc3c(cc1C[C@@H]2O)OCO3`: the Potency result in test [1] and in test [2] was “inactive” throughout.
`O=C(O)c1ccnc2cc(C(OCCN3CCCCC3)c3ccccc3Cl)[nH]c12` (configuration not stated): the Potency entry in test [1] and in test [2] was “inactive” each time.
On to `CCOc1ccc(CCNC(=O)c2cc3sccc3n2Cc2ccc(F)cc2F)cc1OCC`, for which the Potency entry in test [1] and in test [2] was “inactive” each time.
Consider `CC(=O)O[C@H]1C(=O)[C@]2(C)C(O)C[C@H]3OC[C@@]3(OC(C)=O)[C@H]2[C@H](OC(=O)c2ccccc2)[C@]2(O)C[C@H](O)C(C)=C1C2(C)C` (some centres not stated), for which the Potency entry in test [1] and in test [2] was “inactive” throughout.
`COC(=O)C12C(=O)C(C)(O)C(=O)C1(C)C(C)=CC1C34CCC(OC3=O)C(C)(C)C4CCC12C` (configuration not stated): the Potency entry in test [1] and in test [2] was “inactive” in each case.
In the case of `C[C@@H](CN1CCC(n2c(=O)[nH]c3cc(Br)ccc32)CC1)NC(=O)[C@@H]1C[C@H]1c1ccccc1`, the Potency entry in test [1] and in test [2] was “inactive” in each case.
For the molecule `Cc1cccc(-n2cnc3cc(C(=O)N4CCCC(C)C4)ccc32)c1` (configuration not stated), the Potency entry in test [1] and in test [2] was “inactive” throughout.
As to `Cc1nnc2n1-c1sc(CCc3ccc(CC(C)C)cc3)cc1C(c1ccccc1Cl)=NC2C` (configuration not stated), the Potency result in test [1] and in test [2] was “inactive” in each case.
Take `Cc1cccc2nc(NC3=NC(c4[nH]ncc4Cl)C4=C(CCCC4=O)N3)oc12` (configuration not stated): the Potency entry in test [1] and in test [2] was “inactive” in each case.
With `CCOc1ccc(CCNC(=O)c2cc3sccc3n2CCN(C)C)cc1OCC`, the Potency entry in test [1] and in test [2] was “inactive” in each case.
For `COc1cccc(CNc2ccc(S(=O)(=O)Nc3cccc(-c4ccccc4)c3)cc2)c1O`, the Potency result in test [1] and in test [2] was “inactive” each time.
Consider `C[C@H]1C(=O)O[C@H]2[C@H](O)[C@]34C5OC(=O)[C@]3(O[C@@H]3OC(=O)[C@H](O)C34[C@H](C(C)(C)C)[C@H]5O)C12O` (some centres not stated), for which the Potency entry in test [1] and in test [2] was “inactive” throughout.
For `C#CCO[C@H]1CN2CCC1CC2`, the Potency result in test [1] and in test [2] was “inactive” throughout.
As to `S=P(c1ccccc1)(c1ccccc1)c1cnc2ccccn12`, the Potency entry in test [1] and in test [2] was “inactive” in each case.
On to `CCOc1ccc(CCNC(=O)c2cc3ncccc3n2Cc2cccc(C)c2)cc1OCC`, for which the Potency result in test [1] and in test [2] was “inactive” in each case.
In the case of `C[C@]12CC[C@@H](O[C@@H]3O[C@H](CO)[C@@H](O)[C@H](O)[C@H]3O)C[C@@]1(O)CCC1C2CC[C@]2(C)[C@@H](C3=CC(=O)OC3)CC[C@]12O` (some centres not stated), the Potency entry in test [1] and in test [2] was “inactive” throughout.
With `CCCCCn1cc(C(=O)C2C(C)(C)C2(C)C)c2ccccc21`, the Potency result in test [1] and in test [2] was “inactive” each time.
`O=C(NCCN1CCC2(CC1)C(=O)NCN2c1cccc(F)c1)c1ccc2ccccc2c1`: the Potency entry in test [1] and in test [2] was “inactive” in each case.
As to `CC[C@H]1C2CC3[C@@H]4N(C)c5ccccc5[C@]45C[C@@H]([C@H]2[C@H]5O)N3[C@@H]1O`, the Potency entry in test [1] and in test [2] was “inactive” each time.
Turning to `C[C@]12CC[C@@H](O)C[C@@H]1CC[C@@H]1[C@@H]2CC[C@]2(C)C(=O)[C@@H](Br)C[C@@H]12`, the Potency result in test [1] and in test [2] was “inactive” each time.
For `N#Cc1ccc(NC(=O)Nc2nnc(-c3ccncc3)s2)cc1C(F)(F)F`, the Potency entry in test [1] and in test [2] was “inactive” each time.
With `CO[C@@H]1C[C@H](O[C@H]2CC[C@@]3(C)C(CCC4C3CC[C@]3(C)[C@@H](C5=CC(=O)OC5)[C@@H](OC(C)=O)CC43O)C2)O[C@H](C)[C@@H]1O[C@H]1O[C@H](CO[C@@H]2O[C@H](CO)[C@@H](O)[C@H](O)[C@H]2O)[C@@H](O)[C@H](O)[C@H]1O` (some centres not stated), the Potency result in test [1] and in test [2] was “inactive” each time.
Consider `Cc1[nH]c2ccccc2c1P(=S)(c1ccccc1)c1ccccc1`, for which the Potency result in test [1] and in test [2] was “inactive” in each case.
`CCOc1ccc(CCNC(=O)c2ccc(Oc3ccccc3)cc2)cc1OCC`: the Potency entry in test [1] and in test [2] was “inactive” throughout.
`Cn1cc(Br)c(C2N=C(Nc3nc4ccccc4o3)NC3=C2C(=O)CCC3)n1` (configuration not stated): the Potency result in test [1] and in test [2] was “inactive” each time.
Consider `CC1=C(C(=O)Nc2nccs2)C(c2ccccc2Br)N=C(Nc2nc3ccccc3o2)N1` (configuration not stated), for which the Potency result in test [1] and in test [2] was “inactive” throughout.
For the molecule `Cc1sc2c(c1C)C(c1ccc(Cl)cc1)=N[C@@H](CC(=O)Nc1ccc(O)cc1)c1nnc(C)n1-2`, the Potency entry in test [1] and in test [2] was “inactive” in each case.
